From PubChem BioAssay (EPA / NIEHS)
Calls of active or inactive are those of the source. Rule for the calls: active = hit-call score of the fitted dose curve at least 0.9, where 1 is the maximum; inactive = score below 0.9.

Assays:
[1] = APR_HepG2_CellCycleArrest_24hr: Apredica 24-hour HepG2 Assay for Cell Cycle Arrest (AID 2282905); settings: imaging, actives raise or lower the signal;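 note: cell cycle arrest scored as ratio of 2N to 4N nuclear DNA content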
How it was run: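 Cell cycle arrest is scored from nuclear DNA content measured by high-content imaging of Hoechst 33342-stained HepG2 cells following 24-hour treatment at ten concentrations up to 200 uM, with DMSO as baseline.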

[2] = APR_HepG2_NuclearSize_24hr: Apredica 24-hour HepG2 Assay for Nuclear Size (AID 2282907); settings: high-content imaging, actives raise or lower the signal
How it was run: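 Compounds in DMSO (final 0.5%) were added to human HepG2 hepatoma cells at ten concentrations up to 200 uM for 24 hr. Fixed nuclei were stained with Hoechst 33342, and nuclear diameter was quantified from automated images.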

[3] = APR_HepG2_CellLoss_24hr: Apredica 24-hour HepG2 Assay for Cell Loss (AID 2282908); settings: high-content imaging;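 for AC50: fit in both directions so a hit may be cell loss or gain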
How it was run: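 Cell number is quantified by fluorescence imaging of Hoechst 33342-stained nuclei following dosing at 0.39–200 uM in 0.5% DMSO. Curves are fitted in both directions from the DMSO baseline.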

[4] = APR_HepG2_MicrotubuleCSK_24hr: Apredica 24-hour HepG2 Assay for Microtubule CSK Stabilty (AID 2282909); settings: HepG2 microtubule cytoskeleton imaging, actives raise or lower the signal
How it was run: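 Steps: dose HepG2 for 24 h (0.39–200 uM, 0.5% DMSO); fix 30 min in 3.7% formaldehyde at room temperature; permeabilize; stain alpha-tubulin 60 min; image microtubule cytoskeleton at 20x. Signal change fitted in both directions relative to DMSO.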

[5] = APR_HepG2_MitoticArrest_24hr: Apredica 24-hour HepG2 Assay for Mitotic Arrest (AID 2282910); settings: high-content imaging, actives raise or lower the signal
How it was run: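 HepG2 human liver cells were exposed to compounds at 0.39–200 uM (10 concentrations, duplicate) in 0.5% v/v DMSO for 24 hr, then fixed and immunostained for phospho-histone H3 with Hoechst 33342. Mitotic arrest came from HCS fluorescent imaging, fitted bidirectionally against DMSO.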

[6] = APR_HepG2_MitoMembPot_24hr: Apredica 24-hour HepG2 Assay for Mitochondrial Membrane Potential (AID 2282911); settings: imaging, actives raise or lower the signal
How it was run: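 HepG2, 24 hr dosing, 10 concentrations 0.39–200 uM, 0.5% DMSO final. Live-cell MitoTracker Red CMXRos 250 nM 30 min, then 3.7% formaldehyde fix. HCS fluorescence imaging, 20x; bidirectional fit vs DMSO baseline.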

[7] = APR_HepG2_MitoMass_24hr: Apredica 24-hour HepG2 Assay for Mitochondrial Mass (AID 2282912); settings: high-content imaging, actives raise or lower the signal
How it was run: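 The liver line HepG2 was dosed in duplicate across a 0.39–200 uM series, with final DMSO held at 0.5% v/v, and harvested at 24 hr. High-content imaging measured mitochondrial dye staining.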

[8] = APR_HepG2_p53Act_24hr: Apredica 24-hour HepG2 Assay for p53 Activation (AID 2282913); settings: high-content imaging, actives raise or lower the signal;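 note: p53 protein immunofluorescence averaged per cell in HepG2 with Hoechst nuclei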
How it was run: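 Read-out: Cy5 immunofluorescence for p53 in fixed, permeabilized HepG2, imaged by HCS with Hoechst-defined nuclei. Dosing was 24 hr at 0.39–200 uM in 0.5% DMSO. Curves were fitted bidirectionally relative to DMSO.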

[9] = APR_HepG2_CellLoss_72hr: Apredica 72-hour HepG2 Assay for Cell Loss (AID 2282915); settings: high-content imaging
How it was run: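 HepG2 cells were exposed for 72 hr to compounds at 0.39–200 uM (ten concentrations, duplicate) in 0.5% v/v final DMSO. Nuclei were stained with Hoechst 33342 after 3.7% formaldehyde fixation, imaged at 20x, and counted; fits bidirectional versus DMSO.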

[10] = APR_HepG2_CellCycleArrest_72hr: Apredica 72-hour HepG2 Assay for Cell Cycle Arrest (AID 2282914); settings: high-content imaging, actives raise or lower the signal
How it was run: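 HepG2, 72 hr exposure, 10-point 0.39–200 uM, duplicate, 0.5% DMSO final. Fix 3.7% formaldehyde 30 min RT, Triton X-100 0.5%, Hoechst 33342 2 ug/mL. ArrayScan 20x, six fields/well; DNA content per nucleus; bidirectional fit vs DMSO.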

Measured: AC50

O=C(N[C@H](c1ccccc1)[C@@H]1CN2CCC1CC2)c1c(Cl)ccc(C(F)(F)F)c1Cl
inactive: [4] | [6] | [7]
active: [1] 60.8 µM | [2] 88.8 µM | [3] 120 µM | [5] 78.7 µM | [8] 101 µM | [9] 64 µM

CCCCCCCCOC(=O)c1ccc(C(=O)OCCCCCCCC)c(C(=O)OCCCCCCCC)c1
inactive: [1] | [2] | [3] | [4] | [5] | [6] | [7] | [8] | [9]

Nc1ccc([N+](=O)[O-])cc1
inactive: [1] | [2] | [3] | [4] | [5] | [6] | [7] | [8] | [10] | [9]

OCCOCCO
inactive: [1] | [2] | [3] | [4] | [5] | [6] | [7] | [10] | [9]

CNC(=O)Oc1cccc2c1OC(C)(C)C2
inactive: [1] | [2] | [3] | [4] | [6] | [7] | [8] | [10] | [9]

CC(C)N(Cc1ccccc1)C(=O)C(C)(C)C
inactive: [1] | [2] | [3] | [4] | [6] | [7] | [8] | [10] | [9]

CC(C)(C)C(O)(CCc1ccc(Cl)cc1)Cn1cncn1 (stereo not drawn)
active: [3] 104 µM | [4] 115 µM | [5] 107 µM | [7] 124 µM | [8] 110 µM | [9] 116 µM
inactive: [1] | [2] | [6]

CC(C)(C)OOC(C)(C)CCC(C)(C)OOC(C)(C)C
inactive: [1] | [2] | [3] | [4] | [5] | [6] | [8]
active: [7] 56.5 µM | [9] 56.1 µM

CN(C)[C@@H]1C(=O)C(C(N)=O)=C(O)[C@@]2(O)C(=O)C3=C(O)c4c(O)cccc4[C@@](C)(O)[C@H]3C[C@@H]12
inactive: [1] | [3] | [4] | [5] | [6] | [7] | [8] | [9]

CCCCCCCCn1sccc1=O
active: [1] 6.2 µM | [2] 10.7 µM | [3] 16.1 µM | [4] 79.4 µM | [6] 53.4 µM | [8] 3.62 µM | [9] 5.76 µM
inactive: [7] | [10]

O=C1CCCO1
inactive: [1] | [2] | [3] | [4] | [6] | [7] | [8] | [10] | [9]

CN(C)c1ccc(C(=O)c2ccc(N(C)C)cc2)cc1
inactive: [2] | [6] | [7]
active: [1] 4.79 µM | [3] 1.64 µM | [4] 0.403 µM | [8] 0.317 µM | [9] 1.75 µM

Clc1ccc(Cl)c(Cl)c1
inactive: [1] | [2] | [3] | [4] | [6] | [7] | [8] | [9]

Clc1ccc(C(c2ccc(Cl)cc2)C(Cl)(Cl)Cl)cc1
active: [3] 57.9 µM | [5] 50.1 µM | [6] 30.3 µM | [7] 44.4 µM | [8] 54.7 µM | [9] 50.5 µM
inactive: [1] | [4] | [10]

c1ccc2c(c1)oc1ccccc12
inactive: [1] | [2] | [3] | [4] | [6] | [7] | [8] | [9]

CCC(C)c1ccc(O)cc1 (stereo not drawn)
inactive: [1] | [2] | [3] | [4] | [6] | [7] | [8] | [9]

CN(C)c1ccccc1
inactive: [1] | [2] | [3] | [4] | [6] | [7] | [8] | [9]

ClC1=C(Cl)C2(Cl)C3C(Cl)C=CC3C1(Cl)C2(Cl)Cl (stereo not drawn)
inactive: [6]
active: [1] 40.9 µM | [3] 99.2 µM | [4] 68.7 µM | [5] 76.8 µM | [7] 55 µM | [8] 67.9 µM | [9] 56 µM

Brc1ccc(Oc2ccccc2)cc1
inactive: [1] | [2] | [4] | [6] | [7] | [8]
active: [3] 114 µM | [9] 109 µM

Cc1cc(N=Nc2ccccc2C)ccc1N
active: [1] 100 µM | [3] 70 µM | [5] 87.6 µM | [6] 101 µM | [7] 121 µM | [10] 21.5 µM | [9] 43.1 µM
inactive: [4] | [8]
